# Assay results from ChEMBL document CHEMBL4808148, “HDAC6 screening dataset using tau-based substrate in an enzymatic assay yields selective inhibitors and activators” (2021).
# Among all 5,600 compounds or so, about 390 (7%) showed an effect of 50% or more. The sample as a whole holds a higher share of strong results than the screen did.
# Molecular target: T1, Protein deacetylase HDAC6 (Homo sapiens) (UniProt Q9UBN7)
# T1 sequence (whole entry): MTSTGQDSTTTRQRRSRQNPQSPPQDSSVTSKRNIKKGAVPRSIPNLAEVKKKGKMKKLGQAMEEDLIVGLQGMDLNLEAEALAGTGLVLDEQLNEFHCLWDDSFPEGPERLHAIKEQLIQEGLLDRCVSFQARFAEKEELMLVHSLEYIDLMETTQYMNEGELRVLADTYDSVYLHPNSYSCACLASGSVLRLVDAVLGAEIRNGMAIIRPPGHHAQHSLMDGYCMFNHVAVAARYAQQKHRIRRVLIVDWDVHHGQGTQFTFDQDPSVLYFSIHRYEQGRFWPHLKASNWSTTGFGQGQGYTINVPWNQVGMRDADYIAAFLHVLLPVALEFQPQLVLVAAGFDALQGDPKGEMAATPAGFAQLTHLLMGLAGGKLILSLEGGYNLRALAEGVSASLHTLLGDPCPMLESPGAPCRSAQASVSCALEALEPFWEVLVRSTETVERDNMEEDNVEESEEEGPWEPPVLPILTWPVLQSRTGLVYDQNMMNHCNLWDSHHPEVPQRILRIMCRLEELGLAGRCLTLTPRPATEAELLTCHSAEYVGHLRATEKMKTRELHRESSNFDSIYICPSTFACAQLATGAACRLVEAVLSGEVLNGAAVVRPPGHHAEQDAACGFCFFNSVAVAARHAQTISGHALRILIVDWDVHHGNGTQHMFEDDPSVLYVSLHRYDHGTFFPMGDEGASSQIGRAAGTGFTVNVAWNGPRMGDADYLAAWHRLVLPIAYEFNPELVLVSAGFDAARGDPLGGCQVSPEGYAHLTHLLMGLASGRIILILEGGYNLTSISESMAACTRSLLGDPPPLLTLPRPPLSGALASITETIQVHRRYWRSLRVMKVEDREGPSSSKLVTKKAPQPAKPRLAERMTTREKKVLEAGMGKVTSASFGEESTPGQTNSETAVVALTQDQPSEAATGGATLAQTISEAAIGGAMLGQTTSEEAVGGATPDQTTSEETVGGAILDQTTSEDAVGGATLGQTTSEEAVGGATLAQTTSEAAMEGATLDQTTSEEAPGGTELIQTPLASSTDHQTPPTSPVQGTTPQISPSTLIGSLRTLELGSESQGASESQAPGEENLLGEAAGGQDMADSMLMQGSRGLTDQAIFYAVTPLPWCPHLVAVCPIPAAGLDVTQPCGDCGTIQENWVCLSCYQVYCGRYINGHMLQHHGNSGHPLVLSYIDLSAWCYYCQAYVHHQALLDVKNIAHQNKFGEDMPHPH
# Details: at 10 µM
row,Structure (SMILES),inhibition
1,O=C(c1ccc(-c2ccc(Cl)cc2)o1)N(Cc1ccccn1)c1ccc(N2CCNCC2)cc1,9.26%
2,O=C(N/N=C/c1ccc(O)c(O)c1)c1cc2ccccc2cc1O,59.7%
3,C[C@@H]1C(=O)O[C@H]2[C@H](O)C34C5C[C@@H](C(C)(C)C)[C@]36[C@@H](OC(=O)[C@@H]6O)O[C@@]4(C(=O)O5)[C@@]12O (some centres not stated),21%
4,CC(C)c1ccc(CC(=O)N2CCC[C@@H](c3cccc(OC(C)(C)C(=O)O)c3)C2)cc1,24.2%
5,CCCCOc1ccc(CC(=O)NO)cc1,73%
6,COc1ccc(-c2nc(N3CCOCC3)c3sc(CN(C)c4ncc(C(=O)NO)cn4)cc3n2)cn1,98%
7,Cc1ccc(-c2ncn(-c3ccc(Nc4nccc(-c5cccc(N6CCOCC6)c5)n4)cc3)n2)cn1,0.35%
8,Nc1ncnc2c1ncn2[C@@H]1O[C@H](CO)C[C@H]1O,-9.63%
9,N[C@@H](Cc1ccc(B(O)O)cc1)C(=O)O,0.83%
10,CN1c2c([nH]c(N)nc2=O)NC[C@@H]1CNc1ccc(C(=O)N[C@@H](CCC(=O)O)C(=O)O)cc1,11.1%
11,C[C@]1(O)C[C@@H](c2nc(-c3ccc4ccc(-c5ccccc5)nc4c3)c3c(N)nccn32)C1,29.4%
12,C[C@@H]1CC(=O)c2c(ccc3c2C(=O)c2cccc(O)c2C3=O)C1,113%
13,Nc1ccn([C@@H]2C(F)=C(CO)[C@@H](O)[C@H]2O)c(=O)n1,8.8%
14,NC1=NCC2c3ccccc3Cc3ccccc3N12 (configuration not stated),4.93%
15,CCCOc1ccc(Br)cc1-c1cc(-c2ccc(Cl)cc2)[nH]c1-c1ccncc1,4.47%
16,Cn1c(-c2ccccc2)nnc1S(C)(=O)=O,36%
17,COc1ccc(C2C(=O)c3ccccc3C2=O)cc1,98.2%
18,O=C(O)c1ccccc1,-0.18%
19,CCc1cccc(CC)c1NC(=O)c1nn(C)c2c1CCc1cnc(Nc3ccc(C(=O)NC4CCN(C)CC4)cc3OC(F)(F)F)nc1-2,-2.89%
20,CC(C)NC(=O)COc1cccc(-c2nc(Nc3ccc4[nH]ncc4c3)c3ccccc3n2)c1,4.77%
21,Nc1ccncc1N,42.8%
22,CC(=C\c1ccc(Cl)cc1)/C(C)=N/O,2.85%
23,Nc1ccc(F)cc1NC(=O)c1ccc(CNC(=O)/C=C/c2cccnc2)cc1,-6.65%
24,O=C1NC(=O)/C(=C/c2ccc(-c3ccc(F)cc3O)o2)S1,90.4%

row,Structure (SMILES),inhibition
1,Cc1cc(C)c(/C=C2\C(=O)Nc3ccccc32)[nH]1,88.8%
2,CC(C)c1c(NC(=O)Nc2ccc(Cl)cc2)c(=O)n(-c2ccccc2)n1C,-4.84%
3,O=[N+]([O-])c1cccc2c(Br)n[nH]c12,-0.83%
4,CSC[C@H](N)C(=O)O,15.3%
5,O=C(Nc1ccc(OC(F)(F)F)cc1)c1sccc1NCc1ccnc2ccccc12,18.5%
6,N#Cc1cnc2cnc(NCc3cccnc3)cc2c1Nc1ccc(F)c(Cl)c1,-0.05%
7,O=c1cc(N2CCOCC2)oc2c(-c3cccc4c3sc3ccccc34)cccc12,-7.08%
8,CCCCCCCC/C=C\CCCCCCCC(=O)NCCc1ccc(O)c(O)c1,29.4%
9,CCN(CC)CCNC(=O)c1c(C)[nH]c(/C=C2\C(=O)Nc3ccc(F)cc32)c1C,16.3%
10,O=C(O)CNC(=O)c1nc(Cl)c2ccccc2c1O,-6.14%
11,COc1cc2nccc(Oc3ccc(NC(=O)Nc4ccc(F)cc4F)c(F)c3)c2cc1OC,10.8%
12,CN(C(=O)CCCOc1ccc2[nH]c(=O)ccc2c1)C1CCCCC1,-1.06%
13,C=CC(=O)Nc1cc2c(Nc3ccc(F)c(Cl)c3)ncnc2cc1OCCCN1CCOCC1,9.13%
14,O=C(O)CCCc1ccccc1,15.3%
15,C=C(C)[C@@H]1CC[C@]2(C(=O)O)CC[C@]3(C)[C@H](CC[C@@H]4[C@@]5(C)CC[C@H](OC(=O)CC(C)(C)C(=O)O)C(C)(C)[C@@H]5CC[C@]43C)[C@@H]12,26.3%
16,CC1(C(=O)O)NCCc2cc(O)c(O)cc21 (configuration not stated),-7.17%
17,O=C(/C=C/c1ccccc1)NCCO,81.5%
18,Cc1cc(OCCN2CCOCC2)nn1-c1ccc2ccccc2c1,10.2%
19,CN(Cc1ccccc1)C(=O)[C@H](Cc1ccc2ccccc2c1)NC(=O)[C@@H]1C[C@@H](O)CN1C(=O)c1cn(C)c2ccccc12,84.1%
20,O=C(O)C(=O)Cc1c[nH]c2ccccc12,20.3%
21,CN1CCN(CCc2ccc(Cl)c(Cl)c2)CC1,0.9%
22,N[C@H](C(=O)O)c1ccc(O)c(C(=O)O)c1,-8.79%
23,CCC(C)C(CC)C(N)=O (configuration not stated),2.6%
24,Cc1ccc(C(=O)Cn2c3c(sc2=N)CCCC3)cc1,102%

row,Structure (SMILES),inhibition
1,O=C(c1ccc(C(=O)N2CCC(N3CCCC3)CC2)c(Nc2ccccc2)c1)N1CCC(N2CCCC2)CC1,28.5%
2,C[C@]12CC[C@H](O)CC1=CC[C@@H]1[C@@H]2CC[C@]2(C)C(c3cccnc3)=CC[C@@H]12,11.3%
3,CN[C@@H]1[C@@H](O)[C@H](O[C@@H]2[C@@H](O)[C@H](O[C@H]3O[C@H](CN)[C@@H](O)[C@H](O)[C@H]3O)[C@@H](N)C[C@H]2NC(=O)[C@@H](O)CN)OC[C@]1(C)O,-4.97%
4,C#C[C@]1(OC(C)=O)CC[C@H]2[C@@H]3CCC4=C/C(=N/O)CC[C@@H]4[C@H]3CC[C@@]21CC,102%
5,CN1CCN(c2ccc(/C=C(\C#N)c3ccccc3Br)cc2)CC1,-8.48%
6,O=C(O)c1cc(-c2ccccc2)nc2ccccc12,16.3%
7,CC(C)(C)c1cc(O)c(C(C)(C)C)cc1O,10.7%
8,OCCN1CCN(CCCN2c3ccccc3Sc3ccc(Cl)cc32)CC1,36.5%
9,[K+],17.5%
10,Nc1nccc2c1ncn2[C@@H]1C=C(CO)[C@@H](O)[C@H]1O,-4.17%
11,Cc1c(-c2ccccc2)oc2c(C(=O)OCCN3CCCCC3)cccc2c1=O,11.8%
12,NS(=O)(=O)c1cc2c(cc1Cl)NC(CC1CCCC1)NS2(=O)=O (configuration not stated),9.09%
13,c1ccc(N2CCN(Cc3nc4ccccc4[nH]3)CC2)nc1,20.5%
14,FC(F)c1nc2ccccc2n1-c1nc(N2CCOCC2)nc(N2CCOCC2)n1,29.1%
15,Cn1nnc(-c2ccc(-c3ccc(N4C[C@H](CO)OC4=O)cc3F)cn2)n1,67.9%
16,CC(CCCCC(=O)Nc1ccc(C(F)(F)F)cc1)NCCc1c[nH]cn1 (configuration not stated),3.94%
17,COC(=O)Nc1ccc(-c2nc(N3CCOCC3)c3cnn(C4CCN(C(=O)OC)CC4)c3n2)cc1,21.1%
18,N#CN=C(NCCCCCCOc1ccc(Cl)cc1)Nc1ccncc1,-6.3%
19,OCCOCCN1CCN(C(c2ccccc2)c2ccc(Cl)cc2)CC1 (configuration not stated),89.5%
20,CCc1cc(-c2[nH]nc(C)c2-c2ccc3c(c2)OCCO3)c(O)cc1O,8.29%
21,C=CCNc1nc(NCC=C)nc(N2CCN(C(c3ccc(F)cc3)c3ccc(F)cc3)CC2)n1,-4.35%
22,O=C(O)c1cccnc1C(=O)O,-0.23%
23,COc1cc(C[C@H]2c3cc(OC)c(OC)cc3CCN2C)c(Oc2cc3c(cc2OC)-c2c(OC)c(OC)cc4c2[C@H](C3)N(C)CC4)cc1OC,33.6%
24,CC(C)c1ccc2oc3nc(N)c(C(=O)O)cc3c(=O)c2c1,98.2%
